Bioassay records (PubChem BioAssay)
LYPLA1 inh = blocks human lysophospholipase 1, a PME1 counter-screen | O75608 | recombinant LYPLA1, FP-Rh probe fluorescence polarization | inhibition, % at 5.9 µM | 320,000 tested, 0.16% active;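 active = inhibition above the mean of all tested compounds plus 3 SD, set per campaign, cut at about 14% in these data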;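 note: inhibitors block serine hydrolase probe labeling of LYPLA1 so polarization falls; 0% = enzyme with DMSO and 100% = wells lacking LYPLA1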
LYPLA2 inh = counter-screen for PME1 inhibitors: inhibitors of human LYPLA2 | 320,000 tested, 0.38% active | inhibition, % at 5.9 µM | O95372 | recombinant LYPLA2, FP-Rh probe fluorescence polarization;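 active = inhibition above the screen-wide mean plus 3 SD, limit set per campaign, cut at about 26% in these data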;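 note: 0% = LYPLA2 with DMSO and 100% = wells lacking LYPLA2 enzyme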
Fam108B counter = counter-screen for RBBP9 inhibitors: inhibitors of mouse Fam108B | recombinant Fam108B, FP-Rh probe fluorescence polarization | 300,000 tested, 0.33% active | inhibition, % at 9.51 µM | AID 1947;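 active = inhibition above the screen mean inhibition plus 3 SD, computed separately per campaign, cut at about 18% in these data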;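 note: inhibitors lower polarization as less probe binds the enzyme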
PAD4 FP inh = blocks human protein arginine deiminase 4; recombinant PAD4, RCA probe fluorescence polarization; 330,000 tested, 0.41% active; inhibition, % at 6.36 µM; Q9UM07;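 active = percent inhibition above a cutoff equal to the mean of all tested compounds plus 3 SD, cut at about 15% in these data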;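 note: 0% = PAD4 with RCA probe and DMSO and 100% = probe without PAD4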
Target sequence (Q9UM07 whole entry, looked up): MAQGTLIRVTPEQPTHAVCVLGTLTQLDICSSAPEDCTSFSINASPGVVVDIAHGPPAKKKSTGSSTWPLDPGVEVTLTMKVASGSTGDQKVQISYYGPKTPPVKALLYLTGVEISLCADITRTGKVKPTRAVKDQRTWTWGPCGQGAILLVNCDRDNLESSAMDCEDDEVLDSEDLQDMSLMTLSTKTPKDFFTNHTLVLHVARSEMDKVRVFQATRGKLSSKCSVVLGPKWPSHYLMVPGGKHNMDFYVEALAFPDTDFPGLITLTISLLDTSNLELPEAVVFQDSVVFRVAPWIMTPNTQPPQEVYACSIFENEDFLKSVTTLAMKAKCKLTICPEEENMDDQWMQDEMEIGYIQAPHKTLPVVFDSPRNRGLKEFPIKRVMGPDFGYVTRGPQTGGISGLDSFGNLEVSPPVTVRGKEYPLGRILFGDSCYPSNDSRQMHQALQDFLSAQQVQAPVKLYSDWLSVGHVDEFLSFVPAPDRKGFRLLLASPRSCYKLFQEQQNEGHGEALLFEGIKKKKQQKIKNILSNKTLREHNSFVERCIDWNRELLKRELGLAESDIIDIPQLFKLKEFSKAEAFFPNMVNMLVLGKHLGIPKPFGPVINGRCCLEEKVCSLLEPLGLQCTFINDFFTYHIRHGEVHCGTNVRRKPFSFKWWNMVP
PME-1 inh = PME-1 (human) inhibition; Q9Y570; recombinant PME-1, FP-Rh probe fluorescence polarization; inhibition, % at 5.9 µM; 320,000 tested, 0.53% active;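 active = inhibition above the campaign mean of all compounds plus 3 SD, cut at about 26% in these data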;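 note: competitive labeling of PME-1 active site by serine hydrolase directed probe; 0% = PME-1 with DMSO and 100% = wells lacking PME-1 enzyme; inhibitors block probe labeling so polarization falls and inhibition rises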
GSTO1 counter = blocks human GSTO1 in RBBP9 counter-screen | P78417 | recombinant GSTO1, activity-based probe fluorescence polarization | inhibition, % at 5.96 µM | 300,000 tested, 1.1% active;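 active = inhibition above the campaign mean inhibition plus 3 SD, cut at about 35% in these data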;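 note: 0% = GSTO1-1 with DMSO and 100% = wells lacking GSTO1-1 enzyme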
Numbers without * were called inactive; x = not tested or not shown. Only some compounds are listed: those with a hit (about 1.8% of all), similar ones and a draw of the others.

SMILES | LYPLA1 inh | LYPLA2 inh | Fam108B counter | PAD4 FP inh | PME-1 inh | GSTO1 counter
CC(C)C[C@@]12C(=O)N(c3cccc(F)c3)C(=O)N1[C@H](c1ccc(F)cc1)[C@@H]1C(=O)N(C3CCCCC3)C(=O)[C@@H]12 | -4 | -7 | 0 | -4 | -6 | 1
CCN(C(=O)COn1nnc2ccc(S(=O)(=O)N(C)C)cc21)C1CCS(=O)(=O)C1 (centres undefined) | 1 | -4 | x | 1 | 3 | x
O=C(CCCOc1ccc(Cl)cc1Cl)NCC1CCCO1 (centres undefined) | 7 | 5 | 4 | -6 | 2 | 7
CCCCCc1cc(OC)cc2c1C(=O)OC(C)(C)O2 | x | x | x | 0 | x | x
Oc1ccc(/C=N/Nc2cc(N3CCOCC3)nc(N3CCOCC3)n2)cc1O | -1 | -9 | 6 | -1 | -6 | 54*
CCc1ccccc1NC(=O)c1ccc([N+](=O)[O-])s1 | -5 | -1 | 2 | -6 | -2 | 41*
COc1ccccc1N(CCN1C(=O)c2cccc3cccc(c23)C1=O)C(=O)c1ccncc1 | -1 | -3 | -2 | -1 | -1 | 8
CCOC(=O)N1CC=C2C(C#N)=C(N)C(C#N)(C#N)[C@H](c3ccccc3OCC)[C@H]2C1 | 0 | 1 | -1 | 1 | 27* | -3
CCOC(=O)C1Nc2ccc(Br)cc2C2C=CCC12 (centres undefined) | -6 | -5 | 12 | -13 | 5 | 16
O=C1c2ccccc2C(=O)N1CCCCSc1nnnn1-c1ccccc1 | -2 | 8 | 2 | 1 | 7 | 0
CCCc1nnc(NC(=O)CSc2nc3ccccc3[nH]2)s1 | -1 | 1 | -1 | -2 | -9 | 12
Cc1cc(C(=O)OCC(=O)c2ccc(Cl)c([N+](=O)[O-])c2)c2cccc(C)c2n1 | -8 | -5 | -6 | -1 | -3 | 37*
N#CC(C#N)=NNc1ccc(S(=O)(=O)N2CCCCC2)cc1 | -9 | -2 | 3 | -6 | 28* | 21
COC(=O)c1c(NC(=O)C2=COCCO2)sc(C)c1C | -2 | -5 | 2 | 5 | 5 | -1
N#C/C(=C/c1ccc(N2CCOCC2)o1)c1ccc(Cl)cc1 | 5 | 6 | 21* | -10 | 0 | 2
CCOC(=O)N1CCN(Cc2nc3ccc([N+](=O)[O-])cc3c(=O)n2-c2ccccc2F)CC1 | 1 | 9 | 4 | 2 | 9 | 0
N#CC1=C(N)C(C#N)(C#N)C(c2cccnc2)C2CN(C(=O)OCc3ccccc3)CC=C12 (centres undefined) | 3 | 16 | 0 | 1 | 28* | 23
CN(CC(=O)Nc1c(Cl)cccc1Cl)C(=O)c1ccccc1Cc1ccccc1 | 0 | 1 | 1 | -7 | 1 | 0
Cc1nnc(-c2ccccc2)c(=O)n1/N=C/c1c(O)ccc2ccccc12 | 1 | -1 | 6 | -8 | 8 | 39*
COc1ccccc1NC(=O)NS(=O)(=O)c1ccc(C)cc1 | -5 | -7 | -2 | -2 | -5 | -4
Oc1ccc(/C=C/c2ccc3ccccc3n2)cc1 | 6 | 1 | 6 | 4 | 28* | -3
CC(=O)N1CCC2(CC1)C/C(=N\NC(=S)Nc1ccccc1F)c1cc(O)ccc1O2 | 10 | 19 | 3 | 1 | 16 | -36
O=C(CN1CCN(S(=O)(=O)c2ccc(Br)cc2)CC1)N/N=C/c1cc([N+](=O)[O-])ccc1Cl | -1 | -2 | 2 | 3 | 27* | -2
COCCNC(=O)C(c1ccc(C)o1)N(C(=O)C(=O)NC1CCCCC1)c1ccc(F)cc1 (centres undefined) | -1 | 7 | -2 | -1 | 1 | 1
O=C(/C=C/c1ccc([N+](=O)[O-])s1)N1CCCCC1 | -3 | -3 | 2 | -5 | 12 | 35*
CCOc1ccccc1NC(=O)CC1Nc2cc(C)c(C)cc2NC1=O (centres undefined) | -3 | -5 | 6 | -6 | 35* | 4
CC(=O)N(C)C1=C(O)c2ccccc2C(=O)C1=O | -5 | 2 | -3 | -20 | 4 | 4
N#Cc1c(NC(=O)c2ccco2)sc2c1CCC2 | -2 | 1 | 6 | -1 | 2 | 36*
O=C1c2ccsc2SCCN1Cc1ccccc1 | 0 | 3 | 3 | 0 | 4 | -6
CC1=C/C(=C(/c2cc(C)c(O)c(Br)c2)c2ccccc2S(=O)(=O)O)C=C(Br)C1=O | -15 | -33 | -29 | -21 | -39 | 7
